In PubChem BioAssay (EPA / NIEHS):
Records with an inconclusive call do not appear. Active and inactive are the calls of the source. The calls were made as follows: active = hit-call score of the fitted dose curve at least 0.9, where 1 is the maximum; inactive = score below 0.9.

Read-out: ABC Transporter (ABCB11), ABCB11 (gene 8647)
Assay: CLD_ABCB11_24hr: CellzDirect (CLD) Gene Expression Assay for ABC Transporter (ABCB11) at 24 hours (AID 2283674)
Protocol: CLD_24hr is a cell-based, multiplexed-readout assay that uses hepatocyte, a human liver primary cell, with measurements taken at 24 hours after chemical dosing in a 96-well plate.CLD_ABCB11_24hr is one of 16 assay component(s) measured or calculated from the CLD_24hr assay. It is designed to make measurements of mRNA induction, a form of inducible reporter, as detected with chemiluminescence signals by Quantitative Nuclease Protection Assay (qNPA) technology.Data from the assay component CLD_ABCB11_24hr was analyzed at the endpoint, CLD_ABCB11_24hr, in the positive analysis fitting direction relative to DMSO as the negative control and baseline of activity. Using a type of inducible reporter, gain-of-signal activity can be used to understand changes in the reporter gene as they relate to the gene ABCB11. Furthermore, this assay endpoint can be referred to as a primary readout. To generalize the intended target to other relatable targets, this assay endpoint is annotated to the transporter intended target family, where subfamily is ABC transporter.
Human hepatocyte cultures were treated daily for two consecutive days with fresh dosing solutions containing appropriate concentrations of the 320 ToxCast chemicals (chemical identities were blinded to CellzDirect and other ToxCast collaborators), vehicle control (0.2% DMSO), and positive control inducers as summarized in Table 1. Due to the large number of treatment groups and chemicals examined, the ToxCast chemicals were divided into two groups (spanning two independent cultures of hepatocytes from separate donor preparations (Hu778: ToxCast plates 1 and 2; Hu776: ToxCast plates 3 and 4). Each preparation of human hepatocyte cultures was treated with respective vehicle control, medium only control, set of six positive controls/reference chemicals for the five hepatic receptor pathways, and a subset of eight of the ToxCast chemicals (indoxacarb, pyrithiobac-sodium, norflurazon, cyhalofop-butyl, methomyl, thiram, acetochlor, and propiconazole). These replicate data, coupled with internal replicates designed within the blinded ToxCast chemical library, provided additional data to evaluate interindividual differences between hepatocyte preparations and their potential impact on chemical profiles.Cell morphology and integrity were evaluated using phase-contrast microscopy as an indicator of hepatocyte cell health (Tyson & Green, 1987). Cultures for each treatment group (i.e., media, vehicle [0.2% DMSO], positive control inducers [multiple concentrations], and the ToxCast chemicals [multiple concentrations]) were observed and cell morphology was assessed relative to vehicle control cultures at each harvest time point (0, 6, 24, or 48 h). […] Images were evaluated at the conclusion of the study to assess changes in cell integrity and account for the effects of chemical exposure on uncharacteristic changes in concentration-dependent gene expression profiles. The results from these determinations of apparent cytotoxicity were annotated (yes/no) alongside the corresponding qNPA data for reference.At the conclusion of each treatment period, hepatocyte cultures (96-well) were washed with 1 volume of HBSS, lysed by addition of 25 ul ArrayPlate lysis buffer (HTG, Tucson, AZ), and 70 ul/well of Denaturation Oil, denatured by incubation at 95C for 10 min, and frozen at approximately -70C until analysis by nuclease protection assay (qNPA) (Roberts et al., 2007). For qNPA analysis, cell lysates were thawed at 50C for approximately 30 min, qNPA probes were added, and samples were incubated at 95C for 10 min to begin the detection process by denaturing the target RNA, dissociating the duplexes and secondary structure hybridization. At the conclusion of the hybridization period, S1 nuclease reagent was added to each sample to digest all nonprotected nucleotides at 50C for 60-90 min. […]

| Compound | outcome | AC50 |
| --- | --- | --- |
| COP(=S)(OC)Oc1nc(Cl)c(Cl)cc1Cl | inactive | – |
| CN(C)C(=S)SSC(=S)N(C)C | inactive | – |
| C#CCOS(=O)OC1CCCCC1Oc1ccc(C(C)(C)C)cc1 (stereo unspecified) | inactive | – |
| O=C(O)c1nc(Cl)ccc1Cl | inactive | – |
| Oc1ccccc1-c1ccccc1 | inactive | – |
| COc1nc(C)nc(NC(=O)NS(=O)(=O)c2ccccc2Cl)n1 | inactive | – |
| CC(C)(C)c1ccc(CSc2cnn(C(C)(C)C)c(=O)c2Cl)cc1 | inactive | – |
| CCCCOC(=O)c1ccccc1C(=O)OCCCC | inactive | – |
| CCCN(CCC)c1c([N+](=O)[O-])cc(S(N)(=O)=O)cc1[N+](=O)[O-] | inactive | – |
| C=CC1(C)OC(=O)N(c2cc(Cl)cc(Cl)c2)C1=O (stereo unspecified) | inactive | – |
| CCc1nn(C)c(C(=O)NCc2ccc(C(C)(C)C)cc2)c1Cl | – | 34.8 µM (active) |
| CCCCC(CC)COC(=O)c1ccccc1C(=O)OCC(CC)CCCC (stereo unspecified) | inactive | – |
| COC(=O)N(OC)c1ccccc1COc1ccn(-c2ccc(Cl)cc2)n1 | – | 6.18 µM (active) |
| COc1nc(C)nc(NC(=O)NS(=O)(=O)c2ccccc2CCC(F)(F)F)n1 | inactive | – |
| COC(=O)C(C)Oc1ccc(Oc2ccc(Cl)cc2Cl)cc1 (stereo unspecified) | inactive | – |
| COC(=O)c1ccccc1C(=O)OC | inactive | – |
